Experimental data taken from PubChem BioAssay AID2061166 (Soto Lab, Mitchell Center for Alzheimers Disease and …, 2025).
A number with no mark means an inactive call. Activity calls are given as the source filed them.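 How the source made its calls: active means mean tau seeding fluorescence area under 1% of vehicle, meaning inhibition above a set limit; inactive means the rest.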

Biological target: Microtubule-associated protein tau (Homo sapiens) (UniProt P10636)
Test: inhibitors of seeded tau aggregation, primary screen, biochemical, seed amplification, ThT fluorescence (AID 2061166)
Settings: Recombinant tau seeded by AD brain, ThT fluorescence AUC; at 100 µM; active compounds read high

Chain of Microtubule-associated protein tau (Homo sapiens) (P10636 whole entry, looked up): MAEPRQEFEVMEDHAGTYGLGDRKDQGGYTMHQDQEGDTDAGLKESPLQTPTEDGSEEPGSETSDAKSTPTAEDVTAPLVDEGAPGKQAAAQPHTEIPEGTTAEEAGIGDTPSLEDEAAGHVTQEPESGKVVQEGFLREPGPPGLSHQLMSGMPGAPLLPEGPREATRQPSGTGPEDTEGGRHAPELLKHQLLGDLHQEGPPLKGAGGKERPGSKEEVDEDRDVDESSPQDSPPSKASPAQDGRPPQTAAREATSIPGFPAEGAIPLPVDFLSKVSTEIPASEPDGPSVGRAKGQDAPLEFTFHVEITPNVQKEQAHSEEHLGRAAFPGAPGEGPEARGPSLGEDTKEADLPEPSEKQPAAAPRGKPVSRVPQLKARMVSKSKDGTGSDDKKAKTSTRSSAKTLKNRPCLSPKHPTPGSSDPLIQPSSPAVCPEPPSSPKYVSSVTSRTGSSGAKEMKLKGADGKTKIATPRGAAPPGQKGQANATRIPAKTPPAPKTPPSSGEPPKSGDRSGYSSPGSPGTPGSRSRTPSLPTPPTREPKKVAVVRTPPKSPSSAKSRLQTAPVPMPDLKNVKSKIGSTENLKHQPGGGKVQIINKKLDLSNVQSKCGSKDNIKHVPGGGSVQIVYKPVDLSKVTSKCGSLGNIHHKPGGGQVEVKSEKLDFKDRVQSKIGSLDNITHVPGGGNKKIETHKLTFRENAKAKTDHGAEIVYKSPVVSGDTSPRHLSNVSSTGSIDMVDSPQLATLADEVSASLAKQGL

SMILES | inhibition
Nc1nc2[nH]cc(CCc3ccc(C(=O)NC(CCC(=O)O)C(=O)O)cc3)c2c(=O)[nH]1 (stereo unspecified) | 15.2%
O=c1c(-c2ccc(O)cc2)coc2cc(O)cc(O)c12 | -59.4%
CC(=O)NC(CS)C(=O)O (stereo unspecified) | 5.01%
CNCCC(Oc1cccc2ccccc12)c1cccs1 (stereo unspecified) | 48.5%
Cc1ccc(C(=O)c2cc(O)c(O)c([N+](=O)[O-])c2)cc1 | 77.7%
CCN(CC)CC#CCOC(=O)C(O)(c1ccccc1)C1CCCCC1 (stereo unspecified) | -0.433%
COc1ccc(C2CNC(=O)C2)cc1OC1CCCC1 (stereo unspecified) | 16.3%
Cc1ccc(Nc2c(F)cccc2Cl)c(CC(=O)O)c1 | 11.4%
O=C1C=C(NC(Cc2c[nH]c3ccccc23)C(=O)O)C(=O)c2ccccc21 (stereo unspecified) | 52.4%
Cc1c(C(=O)NN2CCCCC2)nn(-c2ccc(Cl)cc2Cl)c1-c1ccc(Cl)cc1 | 50.7%
CC12CC3(O)OC(O1)C1(COC(=O)c4ccccc4)C3CC21OC1OC(CO)C(O)C(O)C1O (stereo unspecified) | -50%
CN(C)CC(c1ccc(O)cc1)C1(O)CCCCC1 (stereo unspecified) | 15.1%
Nc1cccc2c1C(=O)N(C1CCC(=O)NC1=O)C2=O (stereo unspecified) | 16.4%
Cc1cc(=O)n(-c2ccccc2)n1C | 8.96%
Nc1c(N=Nc2ccc(-c3ccc(N=Nc4cc(S(=O)(=O)O)c5ccccc5c4N)cc3)cc2)cc(S(=O)(=O)O)c2ccccc12 | 100% (active)
Cc1ccsc1C(=CCCN1CCCC(C(=O)O)C1)c1sccc1C (stereo unspecified) | 3.27%
